For 61 compounds, inhibition results are on record in PubChem BioAssay AID651785 (The Scripps Research Institute Molecular Screening Center, 2012).

The structures appear in SMILES notation. The whole screen tested about 2,400 compounds, of which about 950 (40%) were called active. Not all results are given here. Values without a mark were called inactive. Rule as the data show it: active = inhibition above about 49%; inactive = the rest.

Sequence of Trace amine-associated receptor 1 (Homo sapiens) (Q96RJ0 whole entry, looked up, the tested form may be a part): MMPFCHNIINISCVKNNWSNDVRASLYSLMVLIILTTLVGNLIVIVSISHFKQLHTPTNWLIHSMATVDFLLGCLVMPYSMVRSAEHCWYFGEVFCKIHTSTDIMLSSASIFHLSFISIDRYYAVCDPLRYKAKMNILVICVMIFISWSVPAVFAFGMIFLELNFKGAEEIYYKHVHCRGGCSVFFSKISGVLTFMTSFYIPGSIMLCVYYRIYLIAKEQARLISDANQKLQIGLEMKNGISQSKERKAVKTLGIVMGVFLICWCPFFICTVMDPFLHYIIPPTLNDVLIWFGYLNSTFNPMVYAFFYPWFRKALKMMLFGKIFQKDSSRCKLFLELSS

The assay addresses Trace amine-associated receptor 1 (Homo sapiens) (UniProt Q96RJ0). The experiment in a line: human TAAR1 antagonists, retest of hits, confirmation, cell-based, fluorescence (AID 651785).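 Also: CHO-Ga16 host cells challenged with agonist PEA near its EC80; 0% = agonist at EC80 plus vehicle and 100% = vehicle with no agonist.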 Particulars: TAAR1-expressing cells, fluorescence antagonist read-out; at 3 µM; hits give high values.
As a reminder, the inhibition is the percentage by which the read-out fell short of the control. Turning to `COc1ccc(-c2cc(C(=O)N(C)CC(=O)Nc3ccccc3Cl)c3ccccc3n2)cc1OC`, the inhibition is 52.2% (active).
Under `COC(=O)c1sccc1NC(=O)c1cc(OC)c(OC)c(OC)c1` stands 37.3%; under `COc1ccc2[nH]c(=O)c(CN(Cc3cccnc3)S(=O)(=O)c3ccccc3F)cc2c1`, 55% (active).
`O=C(NCC1CCCO1)c1cc2c([nH]c3ccccc32)c(-c2ccc(F)cc2)n1` (stereo unspecified): the inhibition is 46%.
Under `Oc1ccccc1N1CCN(c2ncnc3sc(-c4ccccc4)cc23)CC1` stands 47.6%; under `O=C(Oc1ccc(-c2nnco2)cc1)c1ccc(F)c(S(=O)(=O)N2CCOCC2)c1`, 61.4% (active).
For `COC(=O)Cc1nnn2c1[C@H](C)[C@H](c1ccccc1[N+](=O)[O-])OCC2` the value was 30.1%; for `CCOC(=O)C1C(c2ccc(OC)c(OC)c2)c2c([nH][nH]c2=O)CC1(C)O` (stereo unspecified), 38.7%; for `Cc1ccc2cccc(OCCCOc3ccccc3CO)c2n1`, 26.4%.
Consider `CCCCNc1c(-c2cccc(Sc3ccc(OC)cc3)c2)nc2ccccn12`, for which the inhibition is 61.9% (active).
Under `COc1ccc(S(=O)(=O)N2CCCC(C(=O)Nc3ccc(NC(=O)c4ccccn4)cc3)C2)cc1` (stereo unspecified) stands 56.2% (active).
With `O=C(COC(=O)c1c2c(nc3ccccc13)CCCC2)c1ccc(Br)s1`, the inhibition was 41%.
As for `Cc1cc(Br)ccc1NC(=O)c1cnc(N2CCN(c3ccccn3)CC2)c2ccccc12`, the inhibition was 55.2% (active).
For `CCOC(=O)C1=C(NC(=S)NC(=O)c2ccccc2)c2ccccc2CC1(C)C` the value was 42.7%; for `CSCCC(NC(=O)COc1ccccc1)C(=O)OCC(=O)c1cc2ccccc2o1` (stereo unspecified), 33.3%.
For `Oc1ccc(/C=N/Nc2nc(-c3ccccc3F)nc3ccccc23)c(O)c1`, the inhibition was 55.8% (active).
Under `COc1ccc(N(CC(=O)N/N=C/c2cccs2)S(=O)(=O)c2ccc(OC)c(OC)c2)cc1` stands 42.2%; under `C=CCC[C@@H](Cc1ccc(F)cc1)C(=O)O[C@H](CNC(=O)[C@H](CC=C)CC(=O)N(CCO)Cc1ccccc1)c1ccccc1`, 57.8% (active); under `CC(C)Oc1cc(F)ccc1-c1cc(C(=O)Nc2ccc(F)cc2)[nH]n1`, 46.1%.
Under `CCN1CCc2c(C#N)c(NCc3ccccc3)nc(NCCO)c2C1` stands 0.04%; under `COc1ccc(C(=O)Nc2ccccc2C(=O)N/N=C/c2ccc(O)c(OC)c2)cc1`, 45.9%; under `CC(=O)n1cc([C@H]2C=C(C(=O)N3CCOCC3)O[C@@H](OCc3ccc(CO)cc3)C2)c2ccccc21`, 40.4%.
For `Cc1ccccc1NC(=O)Cc1nc(COC(=O)C(C)(C)Oc2ccc(Cl)cc2)cs1` the value was 58.9% (active); for `CCOc1ccc(NC(=O)N2CC=C(n3c(=O)[nH]c4ccccc43)CC2)cc1`, 39.5%; for `COc1cc(SC#N)ccc1N=Cc1c(C)[nH]n(-c2ccc(C)cc2)c1=O`, 67.6% (active).
In the case of `COc1ccc(C2=NOC(Cn3nc(C(=O)NCc4ccc5c(c4)OCO5)cc3-c3ccccc3)C2)cc1` (stereo unspecified), the inhibition is 48.2%.
Under `CCc1ccc2c(c1)NC(=O)C2(C)Cc1ccc(OC(F)(F)F)cc1` (stereo unspecified) stands 44.5%; under `CC(C)N(Cc1ccccc1)C(=O)COC(=O)c1ccccc1SCC(=O)N1CCCC1`, 52.8% (active); under `O=C(NCCN1CCOCC1)c1ccc(/C=C2\Sc3ccccc3N(Cc3ccc(F)cc3)C2=O)cc1`, 52.2% (active).
For `O=C(Nc1ccc(-c2nnc(-c3ccccc3)o2)cc1)c1ccc(Br)o1` the value was 21.3%; for `Cc1cc(C(C)(C)C)oc1C(=O)N(CC(=O)NC1CCCC1)Cc1ccc(Cl)cc1`, 43.7%.
Under `COc1ccc(Cl)cc1NC(=O)CCS(=O)(=O)c1cc2c(cc1C)NC(=O)CO2` stands 36%; under `Cc1ccc(SCc2c(C(=O)N/N=C/c3cccnc3)nnn2-c2nonc2N)cc1`, 59.3% (active); under `O=C(OCC(=O)N(CCc1ccccc1)Cc1ccccc1)c1ccccc1[N+](=O)[O-]`, 47.4%.
For `C[C@@H]1CN([C@@H](C)CO)S(=O)(=O)c2ccc(C#Cc3cccc(F)c3)cc2O[C@H]1CN(C)S(=O)(=O)c1cn(C)cn1`, the inhibition is 53% (active).
Under `COc1ccc(CCNC(=O)c2ccc(CS(=O)(=O)c3ccc(Br)cc3)o2)cc1OC` stands 52.1% (active); under `Cn1c(C(=O)NCCc2ccsc2)cc2c(=O)n(C)c3ccccc3c21`, 38.8%.
Under `C[C@H](O)[C@@H]1C(=O)N2CCc3c([nH]c4c(-c5ccc6c(c5)OCO6)cccc34)[C@@H]2C[C@@H]1N(C)C(=O)c1ccco1` stands 37.4%.
As to `OC(c1ccccc1)(c1ccccc1)C1CCN(CCCOc2ccc(-c3ccsc3)cc2)CC1`, the inhibition is 43.2%.
For `N#Cc1cccc(NC(=O)COC(=O)c2ccccc2C(=O)c2ccc(Cl)c([N+](=O)[O-])c2)c1` the value was 52.5% (active).
Under `O=C(NCCN1CCOCC1)c1ccccc1N1C(=O)[C@@H]2Cc3c([nH]c4ccccc34)C(c3cccc(Cl)c3)N2C1=O` (stereo partly specified) stands 39.5%; under `O=C(O)c1ccc(NC(=O)c2cn(-c3ccccc3)nc2-c2ccc(Cl)cc2)cc1`, 46.9%.
For `O=C(CN1CCCSc2ccccc21)N1CCN(S(=O)(=O)c2cccc(F)c2)CC1` the value was 34.9%.
Consider `Nc1nonc1-n1nnc(C(=O)N/N=C/c2c[nH]c3ccccc23)c1-c1ccccc1`, for which the inhibition is 33.6%.
Under `CCOc1ccc(N2CC(C(=O)N/N=C/c3sccc3C)CC2=O)cc1` (stereo unspecified) stands 9.4%; under `CN(c1ccccc1)S(=O)(=O)c1cc(C(=O)Nc2nc3ccccc3[nH]2)ccc1Cl`, 50.8% (active); under `C=CCn1c(SCc2cccc(F)c2)nc2cc(C(=O)N3CCC(C(N)=O)CC3)ccc2c1=O`, 43.9%.
Take `CSC(=S)N/N=C/c1c[nH]c2ccccc12`: the inhibition is 65.5% (active).
Under `CC(=O)N1CCN(C(=O)c2cc(-c3ccc(Cl)s3)nc3ccccc23)CC1` stands 38.7%; under `CCNS(=O)(=O)c1ccc(CCC(=O)N2CCN(c3cc(Cl)ccc3C)CC2)cc1`, 50.4% (active); under `CCC(=O)Oc1cccc(C(=O)Nc2ccc(-c3nnc(-c4ccco4)o3)cc2)c1`, 46.1%.
For `COc1ccc(-c2cc(C(=O)N(C)Cc3ccccc3)c3ccccc3n2)cc1` the value was 44.3%; for `COc1ccc(/C=C/C(=O)Nc2ccc(C34CC5CC(CC(O)(C5)C3)C4)cc2)cc1OC`, 57.9% (active).
On to `Cc1ccc(-n2c(C)cc(/C=N\NC(=O)CC(=O)NC(C)C)c2C)cc1`, for which the inhibition is 97.9% (active).
Take `O=C(N/N=C/c1ccc(Cl)c(Cl)c1)c1ccc2nc[nH]c2c1`: the inhibition is 52.9% (active).
Under `COc1cc(OC)cc(C(=O)OCC(=O)Nc2sccc2C(N)=O)c1` stands 48.2%; under `COc1ccc(CN(C)C(=O)c2cc(-c3ccc(C)cc3C)nc3ccccc23)c(OC)c1OC`, 53.7% (active); under `COC(=O)C1=C(C)N(Cc2ccc(F)cc2)C(=S)NC1c1cccc(Cl)c1` (stereo unspecified), 36.5%.
For `COc1ccc(S(=O)(=O)N(CC(=O)NCc2ccco2)c2ccc(F)cc2)cc1` the value was 39.1%.
For `CC(=O)OCCN(CCCn1c(-c2ccncc2)nc2ccccc21)c1nc(-c2ccc(C)cc2)cs1`, the inhibition was 36.5%.
For `O=C(Nc1ccccc1-c1nnn(CC(=O)N2CCN(c3ccccc3)CC2)n1)c1cccs1`, the inhibition was 52.1% (active).
